Measured values from PubChem BioAssay AID1159580 (chemical genetic matrix, 2015).
Values joined by “and” are separate entries in the source; they are usually repeats but may differ in a detail not shown here. Identical values can stand only once. Screen size: about 5,500 compounds; about 2,000 (36%) were called active. Another 18% or so got no clear call; they are omitted. Cut-off read from the data, not from the text of the source: active = normalized growth mostly below about 0.91 (no sharp cut-off); inconclusive = no clear call, values can overlap the other calls; inactive = mostly above about 0.92. The list shows a part of the results.

Assay: chemical genetic growth profiling, strain panel (AID 1159580);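 note: tested at 20 µM; growth read once vehicle control cultures reached saturation at 30 °C; 1 = growth at the plate median or of vehicle wells; lower values mean less growth of the strain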
Conditions: growth OD

Measured: normalized growth

CC(C)[N+](C)(CCOC(=O)C1c2ccccc2Oc2ccccc21)C(C)C
inactive: S. cerevisiae deletion strains, locus YJR075W, strain HOC1, hits give low values 1.02 | S. cerevisiae deletion strains, locus YKL009W, strain mrt4, hits give low values 1.02 | S. cerevisiae deletion strains, locus YKL068W, hits give low values 1.01 | S. cerevisiae deletion strains, locus YKL085W, strain MDH1 (second series), hits give low values 1.01 | S. cerevisiae deletion strains, locus YKL085W, strain MDH1, hits give low values 1.01 | S. cerevisiae deletion strains, locus YKL160W, strain elf1, hits give low values 1.04 | S. cerevisiae deletion strains, locus YKL190W, strain CNB1, hits give low values 1.02 | S. cerevisiae deletion strains, locus YKR001C, strain vps1, hits give low values 1.01 | S. cerevisiae deletion strains, locus YKR026C, strain gcn3, hits give low values 0.997 | S. cerevisiae deletion strains, locus YKR091W, strain srl3, hits give low values 0.994 | S. cerevisiae deletion strains, locus YLL001W, strain dnm1, hits give low values 1.01 | S. cerevisiae deletion strains, locus YLL026W, hits give low values 1.02 | S. cerevisiae deletion strains, locus YLL041C, strain sdh2, hits give low values 1 | S. cerevisiae deletion strains, locus YLR027C, strain aat2, hits give low values 1 | S. cerevisiae deletion strains, locus YLR039C, strain RIC1, hits give low values 1.05 | S. cerevisiae deletion strains, locus YLR058C, strain SHM2, hits give low values 1.01 | S. cerevisiae deletion strains, locus YLR102C, strain apc9, hits give low values 1 | S. cerevisiae deletion strains, locus YLR113W, strain HOG1, hits give low values 1.02 | S. cerevisiae deletion strains, locus YLR221C, strain rsa3, hits give low values 0.996 | S. cerevisiae deletion strains, locus YLR258W, strain gsy2, hits give low values 1.02 | S. cerevisiae deletion strains, locus YLR262C, strain YPT6 (second series), hits give low values 1 | S. cerevisiae deletion strains, locus YLR262C, strain YPT6, hits give low values 1.07 | S. cerevisiae deletion strains, locus YLR268W, strain sec22, hits give low values 1.02 | S. cerevisiae deletion strains, locus YLR320W, strain mms22, hits give low values 0.985 | S. cerevisiae deletion strains, locus YLR330W, strain CHS5, hits give low values 1 | S. cerevisiae deletion strains, locus YLR342W, strain FKS1 (second series), hits give low values 1.02 | S. cerevisiae deletion strains, locus YLR342W, strain FKS1, hits give low values 1.02 | S. cerevisiae deletion strains, locus YLR357W, strain rsc2, hits give low values 1.02 | S. cerevisiae deletion strains, locus YLR370C, strain arc18, hits give low values 1.01 | S. cerevisiae deletion strains, locus YLR371W, strain rom2, hits give low values 1.01 | S. cerevisiae deletion strains, locus YLR384C, strain iki3, hits give low values 1.02 | S. cerevisiae deletion strains, locus YLR418C, strain cdc73, hits give low values 1.02 | S. cerevisiae deletion strains, locus YML016C, strain PPZ1, hits give low values 1 | S. cerevisiae deletion strains, locus YML032C, strain rad52, hits give low values 1.01 | S. cerevisiae deletion strains, locus YML120C, strain ndi1, hits give low values 1.01 | S. cerevisiae deletion strains, locus YML124C, strain tub3, hits give low values 1.01 | S. cerevisiae deletion strains, locus YMR058W, strain fet3, hits give low values 1 | S. cerevisiae deletion strains, locus YMR078C, strain ctf18, hits give low values 1 | S. cerevisiae deletion strains, locus YMR125W, strain sto1, hits give low values 1 | S. cerevisiae deletion strains, locus YMR129W, hits give low values 1.01 | S. cerevisiae deletion strains, locus YMR205C, strain PFK2, hits give low values 0.998 | S. cerevisiae deletion strains, locus YMR223W, strain ubp8, hits give low values 0.994 | S. cerevisiae deletion strains, locus YMR231W, strain pep5, hits give low values 1.01 | S. cerevisiae deletion strains, locus YMR307W, strain GAS1, hits give low values 1.01 and 1.02 | S. cerevisiae deletion strains, locus YNL067W, strain RPL9B, hits give low values 1.01 | S. cerevisiae deletion strains, locus YNL071W, strain lat1, hits give low values 1.01 | S. cerevisiae deletion strains, locus YNL128W, strain TEP1, hits give low values 1.02 | S. cerevisiae deletion strains, locus YNL153C, strain GIM3, hits give low values 1.01 and 0.989 | S. cerevisiae deletion strains, locus YNL175C, strain NOP13, hits give low values 1.02 | S. cerevisiae deletion strains, locus YNL183C, strain NPR1, hits give low values 0.971 | S. cerevisiae deletion strains, locus YNL197C, strain WHI3, hits give low values 0.999 | S. cerevisiae deletion strains, locus YNL209W, strain ssb2, hits give low values 1.01 | S. cerevisiae deletion strains, locus YNL224C, strain SQS1, hits give low values 1 | S. cerevisiae deletion strains, locus YNL233W, strain BNI4, hits give low values 1.01 | S. cerevisiae deletion strains, locus YNL248C, strain rpa49, hits give low values 1.04 | S. cerevisiae deletion strains, locus YNL250W, strain rad50, hits give low values 1.02 | S. cerevisiae deletion strains, locus YNL271C, strain bni1, hits give low values 1.01 | S. cerevisiae deletion strains, locus YNL298W, strain CLA4, hits give low values 1.03 | S. cerevisiae deletion strains, locus YNL307C, strain MCK1, hits give low values 1 | S. cerevisiae deletion strains, locus YNL322C, strain KRE1 (second series), hits give low values 1.02 | S. cerevisiae deletion strains, locus YNR049C, strain mso1, hits give low values 1.01 | S. cerevisiae deletion strains, locus YNR052C, strain pop2, hits give low values 1.01 | S. cerevisiae deletion strains, locus YOL006C, strain TOP1, hits give low values 1 | S. cerevisiae deletion strains, locus YOL012C, strain htz1 0.959 | S. cerevisiae deletion strains, locus YOL147C, strain pex11, hits give low values 1.01 | S. cerevisiae deletion strains, locus YOR001W, strain rrp6, hits give low values 0.976 | S. cerevisiae deletion strains, locus YOR061W, strain CKA2, hits give low values 1.01 | S. cerevisiae deletion strains, locus YOR069W, strain VPS5, hits give low values 1 | S. cerevisiae deletion strains, locus YOR070C, strain gyp1, hits give low values 1.01 | S. cerevisiae deletion strains, locus YOR080W, strain dia2, hits give low values 1.01 | S. cerevisiae deletion strains, locus YOR083W, strain WHI5 (second series), hits give low values 1.01 | S. cerevisiae deletion strains, locus YOR083W, strain WHI5, hits give low values 0.979 | S. cerevisiae deletion strains, locus YOR106W, strain vam3, hits give low values 1.03 | S. cerevisiae deletion strains, locus YOR136W, strain idh2, hits give low values 1 | S. cerevisiae deletion strains, locus YOR144C, strain elg1, hits give low values 1 | S. cerevisiae deletion strains, locus YOR184W, strain ser1, hits give low values 1.01 | S. cerevisiae deletion strains, locus YOR231W, strain MKK1, hits give low values 0.991 | S. cerevisiae deletion strains, locus YOR265W, strain rbl2, hits give low values 1 | S. cerevisiae deletion strains, locus YOR270C, strain vph1, hits give low values 1.04 | S. cerevisiae deletion strains, locus YOR290C, strain snf2, hits give low values 1.02 | S. cerevisiae deletion strains, locus YOR316C, strain cot1, hits give low values 1.01 | S. cerevisiae deletion strains, locus YPL051W, strain arl3, hits give low values 1.02 | S. cerevisiae deletion strains, locus YPL055C, strain LGE1, hits give low values 1.01 | S. cerevisiae deletion strains, locus YPL078C, strain atp4, hits give low values 1.02 | S. cerevisiae deletion strains, locus YPL106C, strain sse1, hits give low values 1.01 | S. cerevisiae deletion strains, locus YPL240C, strain hsp82, hits give low values 1.01 | S. cerevisiae deletion strains, locus YPL241C, strain CIN2, hits give low values 1.01 | S. cerevisiae deletion strains, locus YPL256C, strain CLN2, hits give low values 1.06 | S. cerevisiae deletion strains, locus YPR119W, strain clb2, hits give low values 0.996 | S. cerevisiae deletion strains, locus YPR141C, strain kar3, hits give low values 1.01 | S. cerevisiae deletion strains, locus YPR163C, strain tif3, hits give low values 1 | S. cerevisiae deletion strains, locus YPR167C, strain met16, hits give low values 1 | S. cerevisiae deletion strains, strain wtn01, hits give low values 1.01 | S. cerevisiae strains, strain wild type, hits give low values 1
